Measured values taken from PubChem BioAssay (EPA / NIEHS).
Inconclusive results are not listed. The source made the active and inactive calls. How the source made its calls: active means hit-call score of the fitted dose curve at least 0.9, where 1 is the maximum; inconclusive means response in the unintended direction; inactive means score below 0.9.

Biological target: human AKT serine/threonine Kinase 1 (AKT1), AKT1 (gene 207) (UniProt P31749)
Assay: NVS_ENZ_hAKT1: NovaScreen (NVS) Enzymatic Assay for human AKT serine/threonine Kinase 1 (AKT1) (AID 2283138)
Outline: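 A biochemical assay with recombinant enzyme and specific substrate, read by fluorescence intensity with mobility-shift separation 1 hour after dosing. Actives from 25 uM duplicate screening were titrated up to 50 uM against DMSO baseline.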

human AKT serine/threonine Kinase 1 (AKT1), AKT1 (gene 207), sequence (P31749 whole entry, looked up): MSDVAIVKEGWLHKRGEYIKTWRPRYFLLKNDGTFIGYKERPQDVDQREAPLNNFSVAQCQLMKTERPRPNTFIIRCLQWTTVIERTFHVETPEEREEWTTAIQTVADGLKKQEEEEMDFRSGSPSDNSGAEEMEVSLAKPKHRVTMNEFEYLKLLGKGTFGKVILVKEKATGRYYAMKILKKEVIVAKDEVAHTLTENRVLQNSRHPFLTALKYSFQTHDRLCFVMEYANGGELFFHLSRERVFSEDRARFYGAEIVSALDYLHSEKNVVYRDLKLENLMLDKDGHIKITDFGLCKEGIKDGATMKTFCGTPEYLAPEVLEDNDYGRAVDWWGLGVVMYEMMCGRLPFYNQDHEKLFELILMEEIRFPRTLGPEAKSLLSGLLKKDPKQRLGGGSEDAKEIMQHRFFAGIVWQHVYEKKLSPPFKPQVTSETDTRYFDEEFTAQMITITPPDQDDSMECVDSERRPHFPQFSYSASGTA

Q: How did the outcome turn out when `CC(C)CC(C)(O)C#CC(C)(O)CC(C)C` (configuration not stated) was run?
A: The outcome was “inactive”.

Q: Which AC50 does the source give for `NC(=O)NO` here?
A: The AC50 was 16.5 µM (active).

Q: `CC(C)c1cccc(C(C)C)c1N1C(=O)c2ccc(O)cc2C1=O` was tested. Which outcome did it give?
A: Its outcome is “inactive”.

Q: For `O=C(O)c1cc(N=Nc2ccc(S(=O)(=O)Nc3ccccn3)cc2)ccc1O`, which outcome is on record?
A: Its outcome is “inactive”.

Q: Which outcome does the source give for `CCOCCOCCOCCO` here?
A: The outcome was “inactive”.

Q: For `Cc1ccc(N)cc1O`, which outcome is on record?
A: The outcome was “inactive”.

Q: How did the outcome turn out when `O=C(O)c1cccc(Oc2ccccc2)c1` was run?
A: The outcome was “inactive”.

Biological target: human Beta-secretase (BACE), BACE1 (gene 23621) (UniProt P56817)
Assay: NVS_ENZ_hBACE: NovaScreen (NVS) Enzymatic Assay for human Beta-secretase (BACE) (AID 2283140);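 further: hits are inhibitors that reduce fluorescent substrate signal versus DMSO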
Outline: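 Enzyme activity of SF9-produced BACE1 is measured cell-free by fluorescence, 1 hour post dosing, normalised to DMSO. Screening used 25 uM in duplicate, with concentration-response follow-up for actives.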

human Beta-secretase (BACE), BACE1 (gene 23621), sequence (P56817 whole entry, looked up): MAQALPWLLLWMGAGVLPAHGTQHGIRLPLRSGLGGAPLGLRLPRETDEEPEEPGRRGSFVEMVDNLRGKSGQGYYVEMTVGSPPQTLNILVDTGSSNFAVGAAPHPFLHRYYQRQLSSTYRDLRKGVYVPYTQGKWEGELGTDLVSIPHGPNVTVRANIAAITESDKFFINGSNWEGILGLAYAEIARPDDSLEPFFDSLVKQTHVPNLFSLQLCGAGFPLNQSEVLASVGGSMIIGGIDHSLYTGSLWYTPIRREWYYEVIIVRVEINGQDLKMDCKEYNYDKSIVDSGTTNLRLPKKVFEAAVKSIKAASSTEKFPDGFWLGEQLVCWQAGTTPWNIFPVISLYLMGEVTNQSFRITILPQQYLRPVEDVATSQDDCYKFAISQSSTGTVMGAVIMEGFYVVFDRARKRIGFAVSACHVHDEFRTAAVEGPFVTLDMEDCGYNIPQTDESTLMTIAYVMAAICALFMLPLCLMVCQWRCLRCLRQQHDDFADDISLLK

Q: For `CNCc1ccc(NC(=O)c2c[nH]c3c2C(=O)CCC3)cc1`, which outcome is on record?
A: The outcome was “inactive”.

Q: Which outcome does the source give for `CCCCCCc1ccc(O)cc1O` here?
A: The outcome was “inactive”.

Q: With `CCOc1cccc(-n2cc(C(=O)N3CCN(c4cc(C(=O)O)c5ccccc5c4)CC3)nc2-c2ccc(C)cc2)c1` as the compound, how does the AC50 read?
A: The AC50 was 10.5 µM (active).

Q: `O=C(OC[C@H]1O[C@@H](OC(=O)c2cc(O)c(O)c(OC(=O)c3cc(O)c(O)c(O)c3)c2)[C@H](OC(=O)c2cc(O)c(O)c(OC(=O)c3cc(O)c(O)c(O)c3)c2)[C@@H](OC(=O)c2cc(O)c(O)c(OC(=O)c3cc(O)c(O)c(O)c3)c2)[C@@H]1OC(=O)c1cc(O)c(O)c(OC(=O)c2cc(O)c(O)c(O)c2)c1)c1cc(O)c(O)c(OC(=O)c2cc(O)c(O)c(O)c2)c1` was tested. Which AC50 did it give?
A: Its AC50 is 3.11 µM (active).

Q: `O=C1CCC(N2C(=O)c3ccccc3C2=O)C(=O)N1` (configuration not stated) was tested. Which outcome did it give?
A: The outcome was “inactive”.
